# Assay outcomes (PubChem)
# FAS-TE inh – FAS thioesterase (human) inhibition. P49327. AID 602261. 360,000 compounds, 0.67% hits. inhibition, % at 15 µM. recombinant FAS-TE, OMFH fluorogenic substrate, fluorescence endpoint;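 active = compounds whose normalised, plate-corrected inhibition of enzyme fluorescence in the single-dose primary screen is 50% or more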;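 note: 0% = DMSO with enzyme and 100% = substrate without enzyme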
# A3G deaminase – blocks human APOBEC3G single-stranded DNA deamination; Q9HC16; recombinant A3G, ssDNA deamination FAM/TAMRA fluorescence; inhibition, % at 20 µM; 330,000 compounds, 0.28% hits;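 active = inhibition of at least 40% at 20 µM, with no more than 30% in the related APOBEC3A deaminase screen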;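 note: plate controls were DMSO wells with A3G for no effect and wells lacking A3G enzyme for full effect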
# NPR1 activator – GC-A (human) enzyme activation. P16066. HEK293 GC-A cells, cGMP TR-FRET, EC30 ANP; 0% at EC30 ANP, 100% saturating ANP. activation, % at 10 µM. 370,000 compounds, 0.14% hits; in the data active = activation above about 40%
# Target sequence (P16066 whole entry, looked up): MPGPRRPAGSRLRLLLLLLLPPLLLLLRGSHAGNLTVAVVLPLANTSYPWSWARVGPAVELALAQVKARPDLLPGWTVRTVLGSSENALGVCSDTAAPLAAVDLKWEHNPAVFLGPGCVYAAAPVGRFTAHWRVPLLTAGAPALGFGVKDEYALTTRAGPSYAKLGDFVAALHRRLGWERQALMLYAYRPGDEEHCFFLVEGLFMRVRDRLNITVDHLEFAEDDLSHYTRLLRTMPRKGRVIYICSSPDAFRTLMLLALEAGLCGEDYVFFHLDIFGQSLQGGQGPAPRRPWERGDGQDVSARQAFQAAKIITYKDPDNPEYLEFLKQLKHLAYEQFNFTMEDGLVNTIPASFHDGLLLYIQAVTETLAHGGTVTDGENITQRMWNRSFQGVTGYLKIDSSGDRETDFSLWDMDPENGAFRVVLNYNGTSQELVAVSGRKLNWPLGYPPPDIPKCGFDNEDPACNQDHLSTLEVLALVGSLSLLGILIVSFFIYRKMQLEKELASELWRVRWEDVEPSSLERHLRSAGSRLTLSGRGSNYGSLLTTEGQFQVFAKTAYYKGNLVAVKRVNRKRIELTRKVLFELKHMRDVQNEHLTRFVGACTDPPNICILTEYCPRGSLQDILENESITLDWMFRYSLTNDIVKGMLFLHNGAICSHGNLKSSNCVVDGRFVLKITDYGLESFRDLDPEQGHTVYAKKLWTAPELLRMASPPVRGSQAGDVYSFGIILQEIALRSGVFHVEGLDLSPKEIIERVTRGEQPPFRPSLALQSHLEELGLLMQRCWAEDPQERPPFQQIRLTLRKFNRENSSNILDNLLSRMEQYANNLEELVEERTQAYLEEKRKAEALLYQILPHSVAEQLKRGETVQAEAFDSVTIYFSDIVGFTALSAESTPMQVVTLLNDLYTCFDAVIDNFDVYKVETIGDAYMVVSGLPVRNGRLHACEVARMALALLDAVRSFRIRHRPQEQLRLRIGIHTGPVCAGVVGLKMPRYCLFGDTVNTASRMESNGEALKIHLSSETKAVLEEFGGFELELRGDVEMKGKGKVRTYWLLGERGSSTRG
# GC-B act – GC-B (human) receptor activation | 370,000 compounds, 0.11% hits | activation, % at 10 µM | HEK293-GC-B cells, CNP EC30, cGMP TR-FRET; 0% at EC30 CNP, 100% saturating CNP;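 active = activation at 10 µM reaching about 35% in either raw or pattern-adjusted values, limit read from the data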
# A3A deaminase – blocks human APOBEC3A ssDNA deamination. 330,000 compounds, 0.41% hits. recombinant A3A, FAM/TAMRA ssDNA deamination fluorescence. inhibition, % at 20 µM. AID 493011. P31941;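 active = at least 40% inhibition at 20 µM here, with at most 30% in a related deaminase screen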;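 note: plate controls were A3A with DMSO for no effect and wells lacking A3A enzyme for full effect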
# APOBEC3A confirm – APOBEC3A (human) deaminase inhibition, confirmed; 1,400 compounds, 63% hits; shares compounds with A3A deaminase; AID 493151; recombinant A3A, ssDNA deaminase UDG fluorescence assay; inhibition, % at 20 µM;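 active = inhibition reaching a set limit, 80% of the first screen's cutoff, at 20 µM in any replicate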;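 note: plate controls were DMSO wells with A3A for no effect and wells lacking A3A enzyme for full effect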
# UDG ctr A3A – counter-screen for APOBEC3A inhibitors: UDG | 1,000 tested, under 10 active | inhibition, % at 20 µM | UDG counterscreen, FAM/TAMRA uracil oligo fluorescence | shares compounds with A3A deaminase; call rule not given here
# Active calls of the source: *; . = no result shown. The list is not random: actives were taken first. Their share in the collection is about 1.4%.
SMILES,FAS-TE inh,A3G deaminase,NPR1 activator,GC-B act,A3A deaminase,APOBEC3A confirm,UDG ctr A3A
Cc1ccc(NC(=O)c2nc(S(=O)(=O)Cc3ccccc3)ncc2Cl)cc1,40.7,1.4,37.6,14.9,4.3,.,.
COC(=O)C1=C(C)N(Cc2ccccc2)C(=NCc2cccc(C(F)(F)F)c2)N[C@H]1c1cccc(C(F)(F)F)c1,30.8,-6.2,.,.,-1.6,.,.
OCCN1CCN(c2ncnc3nc[nH]c23)CC1,-8.9,-3.0,5.5,4.7,51.3*,-5.0,1.4
COC(=O)C1CN(C2CC2)CCS(=O)(=O)N1Cc1cn(Cc2ccc(F)cc2)nn1 (stereo not drawn),.,.,2.7,3.0,.,.,.
Cc1ccc(CNC(=O)CSc2nc3ccsc3c(=O)n2Cc2ccccn2)cc1,1.0,-5.0,-2.2,0.9,-2.2,.,.
CCCCn1c(N)c(N(CC)C(=O)c2ccc(Cl)c([N+](=O)[O-])c2)c(=O)[nH]c1=O,7.0,1.9,6.3,-0.9,49.7*,28.5,.
COC(=O)c1ccccc1NC(=O)c1cc[n+](C)cc1,-5.3,19.0,7.6,2.0,76.9*,56.5*,-2.4
C[C@@H]1Cc2cc(O)cc(O)c2C(=O)O1,.,.,-0.9,1.1,.,.,.
COc1ccccc1NC(=O)c1cc[n+](C)cc1,-5.1,10.4,2.5,7.7,86.4*,63.9*,2.5
CCC1(c2ccccc2)NC(=O)N(CC(=O)Nc2cc(Cl)ccc2N2CCOCC2)C1=O (stereo not drawn),8.4,5.4,-7.7,-5.5,47.0*,7.8,.
CCn1c(=O)c(C(=O)CN2CCN(S(=O)(=O)c3ccc(C)cc3C)CC2)c(N)n(Cc2ccccc2)c1=O,23.0,6.8,-0.2,-1.6,44.5*,2.2,.
O=C(CSc1ccccn1)Nc1cccc2ccccc12,-2.1,7.6,4.3,-4.5,59.8*,43.8*,-3.3
N=c1n(Cc2ccc(Cl)cc2)c2ccccc2n1CC(O)COc1ccccc1 (stereo not drawn),-10.9,1.6,-40.6,-18.4,3.3,.,.
COC(=O)c1ccccc1NC(=O)c1cc[n+]([O-])cc1,-6.5,-3.5,-0.2,-4.3,-2.3,.,.
COC(=O)[C@]12C[C@H](CC(=O)NCc3cccs3)C(=O)N(Cc3ccco3)C1=C[C@H](C(C)C)O[C@@H]2C1CC1,.,.,-7.5,-2.1,.,.,.
COc1ccc(S(=O)(=O)/N=C2/NC(=O)/C(=C\c3ccco3)S2)cc1,-5.0,62.3,-1.8,1.4,90.4,.,.
CCC(=O)Nc1cc(C(=O)O)ccc1S(=O)(=O)c1ccc(C)cc1,-7.6,9.7,-2.7,2.2,46.6*,51.9*,0.3
NC1=NC(=O)/C(=C/c2ccc(Br)cc2)S1,-3.2,-0.7,7.8,-7.3,0.0,.,.
CCNc1nc(SC(C)C(=O)OC)nc(N(C)C)n1 (stereo not drawn),-5.8,-4.2,-1.2,3.0,1.5,.,.
Cc1ccc([N+](=O)[O-])cc1NC(=O)c1ccccc1,15.6,4.8,3.9,6.8,2.5,.,.
COc1ccc2nc(NC(=O)Cn3cnc4ccccc4c3=O)sc2c1,-5.8,12.3,4.9,0.0,43.4*,2.9,.
C[N+]1(CC(=O)OCCCc2ccccc2)CCCCC1,-6.9,16.4,-3.6,0.4,48.3*,83.4*,2.4
CCN1C(=NCCc2cccs2)N[C@@H](c2cccs2)C(C(=O)OC)=C1C,-7.1,6.4,.,.,53.3*,65.5*,-2.3
COC(=O)C1=C(C)N(CC2CC2)C(=NCCN2CCOCC2)N[C@H]1c1ccccc1,-12.6,21.5,.,.,71.2*,68.5*,1.4
C[N+](C)(C)CCCNC(=O)c1ccc(/C=N/O)nc1,-3.3,14.7,0.2,7.2,41.4*,71.9*,0.7
SMILES,FAS-TE inh,A3G deaminase,NPR1 activator,GC-B act,A3A deaminase,APOBEC3A confirm,UDG ctr A3A
COc1ccc(C(=O)NCCCN2CCOCC2)cc1,-4.2,-1.0,0.8,2.3,71.6*,-8.7,-1.3
C[C@@H]1CN(S(=O)(=O)C(C)(C)C)[C@H](CCO)/C1=C\CCO,.,.,0.2,1.6,.,.,.
CC(C)(C)S(=O)(=O)N1Cc2cc(CO)ccc2[C@@H]1CCO,.,.,1.5,3.2,.,.,.
O=S(=O)(O)c1cc(O)c2c(O)c(N=Nc3cc(Cl)ccc3O)c(S(=O)(=O)O)cc2c1,4.9,22.3,.,.,91.5*,90.0*,2.9
Nn1c(SCC(=O)Nc2ccc(OCc3ccccc3)cc2)nnc1-c1cc(-c2ccc(F)cc2)n[nH]1,.,.,-3.4,-3.0,.,.,.
O=C(CN1CCOCC1)N/N=C/c1ccc(-c2ccc(C(=O)O)cc2)o1,-12.3,17.1,-3.5,3.8,43.3*,84.8*,5.6
C=CS(=O)(=O)N(Cc1ccc(F)cc1)C(=C)C(=O)OC,.,.,4.8,6.7,.,.,.
CCC(C)Sc1nnc(Cc2cc(=O)[nH]c(=O)[nH]2)n1-c1ccc(OC)cc1 (stereo not drawn),-5.4,-3.8,1.7,-4.3,63.3*,-1.6,-2.1
Cc1cccn2c(=O)c3cc(C(=O)NCc4ccco4)c(=N)n(C4CCCCC4)c3nc12,0.6,-1.4,.,.,8.0,.,.
Cn1c(SCC(=O)NC(C)(C)C)nnc1-c1cccc(NC(=O)c2ccccc2F)c1,-8.3,16.4,1.9,-3.1,45.2*,24.1,.
CN1CCCN(C(=O)C2CCCN(C(=O)c3ccc4c(c3)NC(=O)CS4)C2)CC1 (stereo not drawn),.,.,5.6,3.6,.,.,.
O=C(Nc1nccs1)[C@@H]1CCCN1C(=O)c1cccs1,-8.3,-6.9,1.1,-0.7,-4.8,.,.
O=C(CC1(O)C(=O)Nc2cc(Cl)cc(Cl)c21)c1ccccc1O (stereo not drawn),7.2,-0.5,-7.2,-10.4,64.8*,-9.8,0.8
Cc1cccc(/C=N/n2c(-c3cc(-c4ccccc4)n[nH]3)n[nH]c2=S)c1,2.7,19.8,4.8,-6.9,-2.7,.,.
CC(C)C(NC(=O)COc1ccc2ccccc2c1)C(=O)N/N=C/C=C/c1ccccc1 (stereo not drawn),-5.7,16.2,-3.4,3.7,41.3*,63.0*,3.4
Cc1cccc(-c2cc3nc4c(c(N5CCC6(CC5)OCCO6)n3n2)CCCC4)c1,30.3,-5.6,-2.3,-0.1,-1.8,.,.
COc1ccc(NC(=O)CSc2nc3ccsc3c(=O)n2Cc2ccccn2)c(OC)c1,1.0,-3.0,-0.3,3.3,42.6*,6.3,0.1
COc1ccc(NC(=O)Cc2coc3cc(C)c(C(C)C)cc23)cc1S(=O)(=O)N1CCOCC1,7.0,11.0,-1.7,4.7,48.5*,9.8,.
C=CC[C@@]1(c2ccccc2)Oc2ccccc2-c2nc3ccccc3nc21,.,.,-5.8,3.1,.,.,.
COc1ccccc1/C=C/C=N/NC(=O)c1ccccn1,-0.6,-4.0,20.8,-3.9,-0.1,.,.
O=C(O)c1nsc(Cl)c1Cl,-5.8,-3.9,4.1,3.4,99.3*,-1.1,-2.9
CCCCOCCCNC(=O)C[C@@H]1C(=O)N(CCc2ccc(Cl)cc2)C2=CCCC[C@]21C(=O)OCC,.,.,-0.5,-4.9,.,.,.
COc1ccc(-c2nnc3sc(C4CCCCC4)nn23)cc1OC,5.2,16.3,4.1,-3.9,49.4*,30.4,.
